From PubChem BioAssay AID1159580 (chemical genetic matrix, 2015)
Out of some 5,500 compounds screened, about 2,000 (36%) were called active. Not shown: some 18% with an inconclusive outcome. The list shows a part of the results. Unmarked numbers belong to inactive results. No stated cut-off is given here; in the data, active means normalized growth mostly below about 0.91 (no sharp cut-off); inconclusive means no clear call, values can overlap the other calls; inactive means mostly above about 0.92.

Assay: chemical genetic growth profiling, strain panel (AID 1159580);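 further: tested at 20 µM; growth read once vehicle control cultures reached saturation at 30 °C; 1 = growth at the plate median or of vehicle wells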
Details: S. cerevisiae deletion strains, growth OD
[1] = locus YAL040C, strain CLN3, stronger effect = lower value
[2] = locus YDR363W, strain ESC2, stronger effect = lower value
[3] = locus YER002W, strain NOP16, stronger effect = lower value
[4] = locus YMR263W, strain SAP30, stronger effect = lower value
[5] = locus YNL153C, strain GIM3, stronger effect = lower value
[6] = locus YNL175C, strain NOP13, stronger effect = lower value
[7] = locus YNL197C, strain WHI3, stronger effect = lower value
[8] = locus YNL224C, strain SQS1, stronger effect = lower value
[9] = locus YOR083W, strain WHI5 (second series), stronger effect = lower value
[10] = locus YPL241C, strain CIN2, stronger effect = lower value

**Q.** With CC(C)[C@@]1(NC(=O)[C@@H]2C=C3c4cccc5[nH]cc(c45)C[C@H]3N(C)C2)O[C@@]2(O)[C@@H]3CCCN3C(=O)[C@H](Cc3ccccc3)N2C1=O as the compound, how does the normalized growth [1] read?
**A.** 0.989

**Q.** And the normalized growth (locus YCL061C, strain MRC1 (second series), stronger effect = lower value)?
**A.** 0.996

**Q.** And the normalized growth [2]?
**A.** 0.993

**Q.** What about the normalized growth [3] of the same compound?
**A.** 0.998

**Q.** What about the normalized growth [4] of the same compound?
**A.** 0.999

**Q.** And the normalized growth (locus YMR307W, strain GAS1, stronger effect = lower value)?
**A.** 0.982

**Q.** And the normalized growth [5]?
**A.** 0.99

**Q.** And the normalized growth [6]?
**A.** 1.01

**Q.** And the normalized growth [7]?
**A.** 1

**Q.** What about the normalized growth [8] of the same compound?
**A.** 0.972

**Q.** What about the normalized growth [9] of the same compound?
**A.** 1.04

**Q.** And the normalized growth (locus YPL055C, strain LGE1, stronger effect = lower value)?
**A.** 0.99

**Q.** What about the normalized growth [10] of the same compound?
**A.** 0.998

**Q.** With CC(C)C[C@H]1C(=O)N2CCC[C@H]2[C@]2(O)O[C@](NC(=O)[C@@H]3C=C4c5cccc6[nH]c(Br)c(c56)C[C@H]4N(C)C3)(C(C)C)C(=O)N12 as the compound, how does the normalized growth [1] read?
**A.** 0.741 (active)

**Q.** And the normalized growth (locus YDR150W, strain NUM1, stronger effect = lower value)?
**A.** 0.996

**Q.** And the normalized growth [2]?
**A.** 1.02

**Q.** And the normalized growth [3]?
**A.** 1.03

**Q.** And the normalized growth [4]?
**A.** 1.01

**Q.** What about the normalized growth (locus YNL128W, strain TEP1, stronger effect = lower value) of the same compound?
**A.** 1.03

**Q.** What about the normalized growth [5] of the same compound?
**A.** 0.974

**Q.** And the normalized growth [6]?
**A.** 1.04

**Q.** And the normalized growth [7]?
**A.** 1.01

**Q.** And the normalized growth [8]?
**A.** 1.01

**Q.** What about the normalized growth [9] of the same compound?
**A.** 1.03

**Q.** And the normalized growth [10]?
**A.** 0.989
